Integrin act MD: activates integrin-mediated alleviation for muscular dystrophy. Potency, µM (highest dose often 38.3 µM), for inactives: at the top dose activation, usual class: activators. AID 624291. actives 0.064% (n = 350,000). alpha7betagal myoblasts, beta-gal FDG fluorescence, 48 h;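 note: potency is the fitted concentration of half-maximal effect; 100% = response of the positive control SU9516; nearly all actives have a fitted effect of over 60% in size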
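alpha7betagal+/- myoblasts (passage 13, 250/well) treated 48 h at 37C with compounds at 1:260 dilution of DMSO stock. Lysed, then beta-galactosidase activity read as FDG fluorescence (ex 480/em 540) after 30 min, with pre-read for autofluorescence.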
ATXN2 expr inh: ATXN2 expression inhibition. HEK-293 ATXN2-luciferase reporter, luminescence, 24 h. Potency, µM (top dose mostly 57 µM), for the others: at the top dose activity change, negative = inhibition, actives largely listed as inhibitors. actives 0.72% (n = 360,000); note: potency is the fitted concentration of half-maximal effect; % is set by controls: 0 for no effect and ±100 for the full control effect; nearly all actives have a fitted effect of over 55% in size
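qHTS (up to 57 uM final) was run with 24 h compound exposure of reporter cells at 37 °C. Each well was multiplexed: SteadyGlo luminescence measured ATXN2-luciferase expression after a fluorogenic Gly-Phe-AFC viability readout (25 uM final).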
DRD3 agonist: D3 dopamine receptor (human) agonism. P35462. actives 0.58% (n = 410,000). max activation, %. D3R DiscoveRx beta-arrestin cells, luminescence, 90 min; in the data active = max activation above about 30%; note: 0% is about no effect
Target sequence (P35462 whole entry, looked up): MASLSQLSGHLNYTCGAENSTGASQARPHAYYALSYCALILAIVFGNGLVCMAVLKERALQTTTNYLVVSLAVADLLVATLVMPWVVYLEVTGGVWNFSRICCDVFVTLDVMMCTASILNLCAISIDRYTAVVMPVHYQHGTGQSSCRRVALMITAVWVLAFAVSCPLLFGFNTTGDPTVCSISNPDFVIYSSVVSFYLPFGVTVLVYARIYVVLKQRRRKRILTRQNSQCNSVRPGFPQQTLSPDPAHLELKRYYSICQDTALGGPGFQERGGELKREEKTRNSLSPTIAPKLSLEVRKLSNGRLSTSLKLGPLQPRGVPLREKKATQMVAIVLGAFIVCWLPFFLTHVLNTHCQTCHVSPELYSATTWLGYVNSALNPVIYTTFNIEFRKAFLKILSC
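Agonist mode: compounds and dopamine controls were applied to plated cells for 90 min at 37 degrees C after an overnight attachment at 1500 cells/well. Luminescent read-out followed 30 - 60 minutes at room temperature with DiscoveRx detection reagent.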
IL-1B inflam inh: blocks inflammasome-driven IL-1 beta release; THP-1 LPS/ATP IL-1B secretion, AlphaLISA, 16 h; stronger effect = lower value; activity change, % at 57.5 µM; actives 4.7% (n = 360,000); in the data active = activity change below about -50%; inconclusive = mostly about -30% to -49%; note: % is set by controls: 0 for no effect and ±100 for the full control effect
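THP-1 cells pretreated 1 hr with compounds (up to 57.5 uM final), then stimulated with LPS (250 ng/mL final) plus ATP (1.25 mM final); secreted IL-1B measured by AlphaLISA after 16 hr, decreased signal indicating inhibition.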
ATXN viability: reduces viability in counter-screen for ATXN expression inhibitors; Potency, µM (top dose mostly 56.7 µM), actives largely listed as cytotoxic; S2 cells (HEK-293 line with an ATXN2-luciferase reporter) viability, CellTiter-Fluor protease fluorescence, 24 h; actives 0.49% (n = 400,000); note: potency is the fitted concentration of half-maximal effect; nearly all actives have a fitted effect of over 40% in size
DRD3 antagonist: D3 dopamine receptor (human) antagonism | actives 2.5% (n = 360,000) | max response, negative = inhibition, % | D3R cells, DiscoveRx beta-arrestin luminescence, antagonist mode; stronger effect = lower value | P35462; in the data active = max response below about -50%; inconclusive = no clear call, values can overlap the other calls; note: % is set by controls: 0 for no effect and ±100 for the full control effect
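Cells expressing the human receptor were seeded at 1500 cells/well, incubated overnight at 37 degrees C in 5% CO2, then exposed to library compounds with dopamine controls for 90 minutes at 37 degrees C before luminescent detection.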
The depositor's hits bear a star; i = inactive; ? = inconclusive; · = not tested or not shown; [ ] = remark or other dose. Shown are actives, neighbours in structure and some others; about 7% of the full set was active somewhere. Unless noted, calls come from the whole dose curve; as a rule, active = well fitted curve in the direction sought with a large enough effect; inconclusive = small, poorly fitted or top-dose-only effect, or another doubt; inactive = no such curve, though single readings can be large; an effect the other way counts as inactive or inconclusive.

SMILES	Integrin act MD	ATXN2 expr inh	DRD3 agonist	IL-1B inflam inh	ATXN viability	DRD3 antagonist
Cc1csc(SCC(=O)Nc2cc(S(=O)(=O)N3CCCC3)ccc2Cl)n1	-5%	-12%	4	10	i	11
O=C1C2C3C=CC(CO)(O3)C2C(=O)N1c1ccccc1-c1ccccc1 (stereo not given)	-66%	?	-16	-82*	?	?
COc1ccc(C(NC(=O)C2CCN(Cc3ccc(Oc4ccccc4)cc3)CC2)c2ccccc2C)cn1 (stereo not given)	·	-20%	-15	?	?	-79*
Cc1cc(C(=O)OCC(=O)Nc2c(F)cccc2F)c(C)n1-c1ccccc1	-56%	27%[11.3 µM]	-5	-2	i	-18
Cc1cc(CN(C)C(=O)c2ccc3nc(Cc4ccccc4F)oc3c2)on1	-10%	51%	8	-81*	i	-3
CC(C)(CN1CCC(Cc2ccccc2)CC1)NS(=O)(=O)c1ccccc1	-65%	-24%	-20	?	i	-23
Cc1ccc(C)c(NC(=O)CCN2C(=O)[C@@H]3Cc4ccccc4CN3C2=O)c1	0%	-23%	-14	-9	i	-12
CN(C)C(=O)c1cn(-c2ccccc2)nc1-c1cccc([N+](=O)[O-])c1	22%	-23%	2	-16	i	-14
Cc1ccc(NC(=O)CN(C)C(=O)COc2ccccc2-c2ccccc2)cc1	-39%	0%	-28	-65*	i	-9
Cc1cccc(NC(=O)NC2COc3ccccc3C2)c1C (stereo not given)	·	·	-9	·	·	·
CCOC(=O)c1c(NC(=O)c2cc(=O)c3c(C)cc(C)cc3o2)sc(C(C)=O)c1C	·	11%	-3	·	i	·
CCOC(=O)c1ccc(NC(=O)COc2ccccc2CNCCc2ccccc2)cc1	-59%	?	-21	-88*	·	-28
OCC1(CCc2ccccc2)CCCN(CCCC(F)(F)F)C1 (stereo not given)	?	-1%	-18	-10	i	?
Cc1ccc(C)c(S(=O)(=O)Nc2ccc3scnc3c2)c1	-12%	-23%	5	-19	i	-5
CCN(CC)CCOc1ccc2nc(N(C)C)sc2c1	3%	33%	1	21	i	-59*
O=C(NC12CC3CC(CC(C3)C1)C2)c1ccc([N+](=O)[O-])o1	-45%	-30%	4	-63*	i	-6
CN(C(=O)COC(=O)CSCc1cccc(Cl)c1)c1c(N)n(Cc2ccccc2)c(=O)[nH]c1=O	0%	·	0	3	i	-6
CC(C)Cn1c(N)c(C(=O)NCCN2CCOCC2)c2nc3ccccc3nc21	-29%	-11%	4	-61*	·	10
CC(=O)c1ccc(OCC(O)CN2CCN(c3ccccn3)CC2)cc1 (stereo not given)	19%	2%	56*	5	i	-55*
Cc1cc(C#N)c(C)c(SCc2[nH]nc3c2C(c2ccccc2)C(C#N)=C(N)O3)n1 (stereo not given)	3%	·	5	?	·	6
Cc1ccc(S(C)(=O)=O)cc1C(=O)Nc1cccc(S(=O)(=O)N2CCCCCC2)c1	3%	-13%	5	15	i	3
COc1cccc(CNCc2ccc(OC)cc2OC)c1	-37%	8%	-4	-57*	i	-5
CN(C)CCNC(=O)c1cccc2ccc(-c3ccc(-c4ccccc4)cc3)nc12	0%	-14%	-17	-57*	27µM*	-23
CCS(=O)(=O)N1CC(=O)N(c2cc(Cl)ccc2C)C(C)(C(=O)NC2CCCCCC2)C1 (stereo not given)	·	·	3	·	·	·
COc1ccc(C(=O)Nc2ccccc2C(=O)N/N=C/c2ccccn2)cc1OC	-23%	28µM*	7	·	i	7

Source: PubChem BioAssay
